Each structure is given as a SMILES string. Out of some 5,600 compounds screened, about 390 (7%) showed an effect of 50% or more. Shown is part of a subset that was picked to be rich in strong results. Residues, ends and D or L forms follow the SMILES beside them. *: point of attachment. PhAc = O=C(Cc1ccccc1)*

In the experiment the target is T1, Protein deacetylase HDAC6 (Homo sapiens) (UniProt Q9UBN7).
T1 sequence (whole entry): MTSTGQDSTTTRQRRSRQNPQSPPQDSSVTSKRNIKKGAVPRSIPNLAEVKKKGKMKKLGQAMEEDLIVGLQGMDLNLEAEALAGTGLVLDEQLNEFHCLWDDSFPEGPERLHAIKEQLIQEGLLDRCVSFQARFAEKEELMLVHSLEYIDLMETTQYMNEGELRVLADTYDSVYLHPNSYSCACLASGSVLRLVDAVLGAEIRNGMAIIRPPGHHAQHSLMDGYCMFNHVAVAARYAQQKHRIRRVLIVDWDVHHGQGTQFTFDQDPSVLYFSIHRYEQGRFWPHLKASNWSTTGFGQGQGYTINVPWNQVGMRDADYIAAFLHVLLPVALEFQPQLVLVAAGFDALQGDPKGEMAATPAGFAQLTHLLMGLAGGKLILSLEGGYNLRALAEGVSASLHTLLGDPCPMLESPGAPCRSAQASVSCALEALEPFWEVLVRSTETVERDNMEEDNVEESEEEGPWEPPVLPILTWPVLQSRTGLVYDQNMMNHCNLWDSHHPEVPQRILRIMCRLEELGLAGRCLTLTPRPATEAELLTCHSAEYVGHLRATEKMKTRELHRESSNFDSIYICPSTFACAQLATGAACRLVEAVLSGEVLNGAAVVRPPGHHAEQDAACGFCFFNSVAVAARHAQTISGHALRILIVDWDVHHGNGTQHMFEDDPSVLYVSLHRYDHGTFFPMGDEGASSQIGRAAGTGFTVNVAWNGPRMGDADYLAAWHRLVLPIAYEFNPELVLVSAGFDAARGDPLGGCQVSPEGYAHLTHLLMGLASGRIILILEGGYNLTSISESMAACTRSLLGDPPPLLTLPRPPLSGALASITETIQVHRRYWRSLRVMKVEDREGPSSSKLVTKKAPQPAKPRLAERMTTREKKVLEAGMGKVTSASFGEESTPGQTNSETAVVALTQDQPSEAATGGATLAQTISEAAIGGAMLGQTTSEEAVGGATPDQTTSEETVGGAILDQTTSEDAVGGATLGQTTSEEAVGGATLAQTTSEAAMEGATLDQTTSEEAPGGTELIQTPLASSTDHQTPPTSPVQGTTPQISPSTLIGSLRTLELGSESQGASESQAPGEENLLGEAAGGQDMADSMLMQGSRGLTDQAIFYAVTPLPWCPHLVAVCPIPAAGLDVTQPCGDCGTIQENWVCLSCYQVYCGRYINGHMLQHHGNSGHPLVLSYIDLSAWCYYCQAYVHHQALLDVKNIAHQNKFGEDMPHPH
Conditions: at 10 µM.
Broadly, the inhibition is the change of the read-out against control, counted positive when it falls. For the compound `CC(=O)Oc1c(C)cccc1C(=O)O`, the inhibition is 17%. Consider `CC(=O)c1ccc2c(c1)N(CCCN(C)C)c1ccccc1S2`, for which the inhibition was 43.7%.

Take `CN1c2ccccc2C(NCCCCCCC(=O)O)c2ccc(Cl)cc2S1(=O)=O` (stereo unspecified): the inhibition came to 64.5%. As for `NS(=O)(=O)Oc1ccc2c3c(c(=O)oc2c1)CCCCC3`, the figure is 91.6%; as for `C[C@@H]1C(=O)O[C@H]2CC34[C@H]5C[C@@H](C(C)(C)C)C36[C@@H](OC(=O)[C@@H]6O)O[C@@]4(C(=O)O5)[C@]21O` (stereo partly specified), 26.8%; as for `Nc1c(S(=O)(=O)O)cc(Nc2cccc3ccccc23)c2c1C(=O)c1ccccc1C2=O`, 30.6%. The result for `CC(C)(C)C#Cc1cc(N(C(=O)[C@H]2CC[C@H](C)CC2)[C@H]2CC[C@@H](O)CC2)c(C(=O)O)s1` reads 26.8%.

On to `C[C@H](Cc1ccc2c(c1)OC(C(=O)O)(C(=O)O)O2)NC[C@H](O)c1cccc(Cl)c1`, for which the inhibition came out at 16.3%. As for `CCOC(=O)c1ccc(-c2ccc(OC(=O)N(C)Cc3cccc(-c4ccncc4)c3)cc2)cc1`, the figure is 5%; as for `CO[C@H]1/C=C\C=C(/C)C(=O)NC2=CC(=O)C(NCCN(C)C)=C(C[C@@H](C)C[C@H](OC)[C@H](O)[C@@H](C)/C=C(\C)[C@@H]1OC(N)=O)C2=O`, 6.6%; as for `CCOC(=O)[C@@H](C)Oc1ccc(Oc2nc3ccc(Cl)cc3o2)cc1`, 14.5%. On to `CN(C)CC/C=C1\c2ccccc2Sc2ccc(Cl)cc21`, for which the inhibition amounted to 91.2%. The result for `COc1cc2c(cc1OC)CN(C(=O)/C=C/c1c(-c3ccccc3)n(C)c3ncccc13)CC2` reads 33.3%; that for `CNC(C)CC1CCCCC1` (stereo unspecified), -3.99%. The result for `CC1(C)CC[C@]2(C(=O)O)CC[C@]3(C)[C@H](C(=O)C=C4[C@@]5(C)C=C(C#N)C(=O)C(C)(C)[C@@H]5CC[C@]43C)[C@@H]2C1` reads 11.2%; that for `COc1ccn2ncc(-c3nc4[nH]nc(NC(=O)c5ccc(F)cc5)c4cc3F)c2c1`, 1.3%.

Regarding `O=C(O)CCCNC(=O)c1cccnc1`, the inhibition stood at 28.7%. The result for `Oc1cc(CNC(=S)/C=C/c2cc(O)c(O)c(Br)c2)cc(O)c1O` reads 36%; that for `CN1CC[C@@]2(C)c3cc(OC(=O)Nc4ccccc4)ccc3N(C)[C@@H]12`, 54%. The result for `CC1(C)S[C@@H]2[C@H](NC(=O)[C@H](NC(=O)N3CCNC3=O)c3ccccc3)C(=O)N2[C@H]1C(=O)O` reads 13.9%; that for `CCC[N+]12C3C[C@H](C4C(O)[C@]5(C[C@@H]41)c1ccccc1N(C)[C@@H]35)[C@H](CC)[C@H]2O` (stereo partly specified), 26.3%.

Consider `O=C(c1ccc(OCCCc2c[nH]cn2)cc1)C1CC1`, for which the inhibition came to 70.7%. As for `CN1[C@@H]2CC[C@H]1C[C@@H](OC(=O)N1Cc3ccccc3NC1=O)C2`, the figure is -7.98%; as for `O=C1CCC(c2ccccc2)(C2CCN(Cc3ccc(I)cc3)CC2)C(=O)N1` (stereo unspecified), -1.98%. For `O=C(COc1cccc2c(=O)[nH]ccc12)c1ccccc1`, the inhibition was 65.9%. As for `Cc1cc(Nc2ncnc3ccc(-c4ccc(CNCCS(C)(=O)=O)o4)cc23)ccc1Oc1ccn2ncnc2c1`, the figure is 2.93%; as for `N#[N+]/C=C(\[O-])CC[C@H](N)C(=O)O`, 28.2%; as for `Cc1cc(C)nc(NS(=O)(=O)c2ccc(NC(=S)NC(=O)COc3ccc(Br)cc3Cl)cc2)n1`, 19.5%. Regarding `CCOc1cc2ncc(C#N)c(Nc3ccc(F)c(Cl)c3)c2cc1NC(=O)/C=C/CN(C)C`, the inhibition came out at 36.7%. Regarding `CCOC(=O)CNC(=O)[C@@H]1CCCN1C(=O)Cc1ccccc1` (PhAc-Pro-Gly-OEt), the inhibition worked out at 4.19%. As for `CC(C)C(=O)OCC(=O)[C@@]12O[C@H](C3CCCCC3)O[C@@H]1C[C@H]1[C@@H]3CCC4=CC(=O)C=C[C@]4(C)[C@H]3[C@@H](O)C[C@@]12C`, the figure is 7.25%. As for `O=C1CC(=O)c2c(Cl)c(Cl)c(Cl)c(Cl)c21`, the figure is -2.09%; as for `CN(C)[C@@H](CCOc1cccc2ccccc12)c1ccccc1`, 53%. `CCOC(=O)Nc1ccc2c(c1)N(C(=O)CCN(CC)CC)c1ccccc1S2`: the inhibition is 14.5%. As for `COc1cccc2c1C(=O)c1c(O)c3c(c(O)c1C2=O)C[C@@](O)(C(=O)CO)C[C@@H]3O[C@H]1C[C@H](N)[C@H](O[C@@H]2CCCCO2)[C@H](C)O1`, the figure is 92.2%. The result for `CCn1c(O)nnc1-c1ccc(Cl)cc1` reads 4.14%; that for `CS(=O)(=O)c1ccc(-c2cn3ccccc3n2)cc1`, 99.6%. With `CCCCCN(CCCOC)C(=O)[C@@H](CCC(=O)O)NC(=O)c1ccc(Cl)c(Cl)c1`, the inhibition was 9.58%. The result for `C[C@]12C=CC(=O)C=C1CC[C@@H]1[C@@H]2[C@@H](O)C[C@@]2(C)[C@H]1CC[C@]2(O)C(=O)COP(=O)(O)O` reads 22.1%.

Take `N[C@@H](CSCC(=O)O)C(=O)O`: the inhibition stood at 17.8%.

For the compound `COc1cccc2c1C(=O)c1c(O)c3c(c(O)c1C2=O)C[C@@](O)(/C(CO)=N/NC(=O)CCCCCN1C(=O)C=CC1=O)C[C@@H]3O[C@H]1C[C@H](N)[C@H](O)[C@H](C)O1`, the inhibition was 26.7%.

For `NC(=O)CN1C=CCC(C(N)=O)=C1`, the inhibition is -1.44%. The result for `Nc1c(CC(=O)O)cccc1C(=O)c1ccc(Br)cc1` reads 69.8%. As for `Cc1cc(Nc2cc(C)c(C#N)c(N[C@@H](C)CCCC(C)(C)O)n2)n[nH]1`, the figure is 27.9%; as for `N[C@H](C(=O)O)[C@@H]1CC(Cl)=NO1`, 2.38%; as for `CC(=O)[C@]1(N)Cc2c(O)c3c(c(O)c2[C@@H](O[C@H]2C[C@H](O)[C@H](O)CO2)C1)C(=O)c1ccccc1C3=O`, 18.4%. The result for `CN1CCC(c2c[nH]c3ccc(O)cc23)CC1` reads 5.85%; that for `CN[C@@H]1[C@H](O[C@H]2[C@H](O[C@H]3[C@H](O)[C@@H](O)[C@H](NC(=N)N)[C@@H](O)[C@@H]3NC(=N)N)O[C@@H](C)[C@]2(O)CO)O[C@@H](CO)[C@H](O)[C@H]1O`, 8.93%. Take `NC(=O)c1nc(Nc2ccccc2)sc1NC(=O)C1CCCCC1`: the inhibition came to 11.1%. As for `CCc1ccc(C2=CC(C)(C)Sc3ccc(C#Cc4ccc(C(=O)O)cc4)cc32)cc1`, the figure is 63%; as for `CN(C)CCOc1ccc(/C(=C(/CCCl)c2ccccc2)c2ccccc2)cc1`, 33.5%; as for `COc1ncc(-c2ccc3c(Nc4cc(Oc5cc(F)cc(F)c5)cc(C(=O)O)c4)c(S(=O)(=O)NC4CC4)cnc3c2)c(OC)n1`, 12.8%. The result for `CC(C)[C@@H]1C(=O)N(S(C)(=O)=O)[C@@H]2CCN(C(=O)/C=C/CN3CCCCC3)[C@H]21` reads -9.25%; that for `Cn1cncc1[C@@](N)(c1ccc(Cl)cc1)c1ccc2c(c1)c(-c1cccc(Cl)c1)cc(=O)n2C`, -5.64%; that for `NC(=O)c1cccc(-c2cccc(OC(=O)NC3CCCCC3)c2)c1`, 95.1%. With `COC(=O)c1ccc(N2CCN(C)CC2)c(NC(=O)c2cccc(OC)c2)c1`, the inhibition worked out at 5.02%.

In the case of `CCc1nc(C)ccc1O`, the inhibition was found to be 3.81%. The result for `COC(=O)N[C@@H](C)CNc1nccc(-c2cn(C(C)C)nc2-c2cc(Cl)cc(NS(C)(=O)=O)c2F)n1` reads -2.53%. The result for `CC(CNC1CCCCC1)OC(=O)c1ccccc1` (stereo unspecified) reads 34.8%; that for `CC(C)(CO)CCCCCCC(C)(C)CO`, 17.3%; that for `Cc1ccc(-c2csc(NC(=O)c3ccccc3)n2)c(C)c1`, 61.3%.

The record behind these values is ChEMBL document CHEMBL4808148, “HDAC6 screening dataset using tau-based substrate in an enzymatic assay yields selective inhibitors and activators” (2021).
